This note sets out measurements from PubChem BioAssay (EPA / NIEHS).

“And” between values parts separate entries of the source, which are not always exact repeats. Identical values can stand only once. Some structures have more than one record in an assay (separate samples or runs), and their calls can disagree. The source made the active and inactive calls. The calls were made as follows: active = hit-call score of the fitted dose curve at least 0.9, where 1 is the maximum; inactive = score below 0.9.

Conditions in all cases: mRNA level, 48 h; actives raise or lower the signal
Read-out in one test: MYC, MYC (gene 4609)
Put plainly: LTEA_HepaRG_MYC: Life Technologies and Expression Analysis (LTEA) Assay for MYC using HepaRG (AID 2283518). The essentials:
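qRT-PCR read-out of MYC transcript (Fluidigm TaqMan, housekeeping-normalized) after 48 h chemical exposure of HepaRG cells; eight concentrations, top 100 uM, half-log steps. Bidirectional curve fitting against 0.5% DMSO vehicle baseline.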

Read-out in test [1]: Paternally Expressed 10 (PEG10), PEG10 (gene 23089)
Description: LTEA_HepaRG_PEG10: Life Technologies and Expression Analysis (LTEA) Assay for Paternally Expressed 10 (PEG10) using HepaRG (AID 2283520).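 As to AC50: differentiated HepaRG human liver cells in serum-free induction medium with 0.5% DMSO; PEG10 transcript by qRT-PCR normalised to ACTB GAPDH and POLR2A.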 Summed up: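 qRT-PCR read-out: PEG10 mRNA normalised to three housekeeping genes, fitted bidirectionally against 0.5% DMSO vehicle. HepaRG cells received test chemicals for 48 h in serum-free induction medium, 8 points, top 100 uM, half-log steps.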

Read-out in test [2]: Nuclear factor NF-kappa-B p105 subunit (Homo sapiens) (UniProt P19838)
Description: LTEA_HepaRG_NFKB1: Life Technologies and Expression Analysis (LTEA) Assay for Nuclear Factor Kappa B Subunit 1 (NFKB1) using HepaRG (AID 2283521).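 As to outcome: differentiated human HepaRG liver cells in serum-free induction medium.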 The essentials: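 NFKB1 transcript was measured by TaqMan qRT-PCR on Fluidigm arrays, normalised to three housekeeping genes and fitted in both directions against 0.5% DMSO. HepaRG cells were dosed in duplicate for 48 h in serum-free induction medium, eight half-log steps from 100 uM.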

Read-out in test [3]: Protein phosphatase 2A (PPP2R4), PTPA (gene 5524)
Put plainly: LTEA_HepaRG_PPP2R4: Life Technologies and Expression Analysis (LTEA) Assay for Protein phosphatase 2A (PPP2R4) using HepaRG (AID 2283522). Summed up:
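HepaRG, 48 h exposure, 8-pt half-log series from 100 uM, 0.5% DMSO vehicle, duplicates. Readout: PPP2R4 mRNA, Fluidigm qRT-PCR, housekeeping-normalized. Bidirectional curve fit vs DMSO baseline.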

Read-out in test [4]: Phosphatase and tensin (PTEN), PTEN (gene 5728)
Description: LTEA_HepaRG_PTEN: Life Technologies and Expression Analysis (LTEA) Assay for Phosphatase and tensin (PTEN) using HepaRG (AID 2283523). The essentials: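 HepaRG, 48 h exposure, 8-pt half-log series from 100 uM top, 0.5% DMSO vehicle, duplicates. Readout: Fluidigm qRT-PCR of PTEN transcript; housekeeping normalization (ACTB, GAPDH, POLR2A). Gain or loss fitted relative to DMSO baseline.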

Read-out in test [5]: solute carrier (SLC22A1), SLC22A1 (gene 6580)
Put plainly: LTEA_HepaRG_SLC22A1: Life Technologies and Expression Analysis (LTEA) Assay for solute carrier (SLC22A1) using HepaRG (AID 2283524).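 As to AC50: differentiated human HepaRG liver cells in serum-free induction medium.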 The essentials:
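qRT-PCR readout (TaqMan, Fluidigm arrays) of SLC22A1 transcript, normalized to three housekeeping genes; bidirectional curve fit relative to 0.5% DMSO vehicle. Differentiated human HepaRG cells, 48 h chemical exposure, top concentration 100 uM, half-log steps, eight points.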

Read-out in test [6]: Pyruvate Dehydrogenase Kinase 4 (PDK4), PDK4 (gene 5166)
Description: LTEA_HepaRG_PDK4: Life Technologies and Expression Analysis (LTEA) Assay for Pyruvate Dehydrogenase Kinase 4 (PDK4) using HepaRG (AID 2283525). Summed up:
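HepaRG (human liver line), 48 h chemical exposure, 8-pt half-log CRC top 100 uM, 0.5% DMSO vehicle, duplicates. Readout: TaqMan qRT-PCR of PDK4 mRNA, housekeeping-normalized; gain/loss fit relative to DMSO baseline.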

Read-out in test [7]: NAD(P)H dehydrogenase [quinone] 1 (NQO1), NQO1 (gene 1728)
Put plainly: LTEA_HepaRG_NQO1: Life Technologies and Expression Analysis (LTEA) Assay for NAD(P)H dehydrogenase [quinone] 1 (NQO1) using HepaRG (AID 2283526). The essentials:
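qRT-PCR read-out (Fluidigm TaqMan), normalized to three housekeeping genes, after 48 h chemical exposure of HepaRG cells. Concentrations: eight points, top 100 uM, half-log steps, 0.5% DMSO vehicle. Gain or loss of signal fitted relative to DMSO.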

Read-out in test [8]: Nuclear factor erythroid 2-related factor 2 (Homo sapiens) (UniProt Q16236)
Description: LTEA_HepaRG_NFE2L2: Life Technologies and Expression Analysis (LTEA) Assay for Nuclear factor erythroid 2-related factor 2 (NFE2L2) Transcription Factor using HepaRG (AID 2283527). Summed up:
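HepaRG, 48 h dosing, 8-pt half-log series from 100 uM in 0.5% DMSO, duplicates. Read-out: NFE2L2 mRNA by qRT-PCR (ACTB/GAPDH/POLR2A normalization). Bidirectional curve fit vs DMSO baseline.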

Read-out in test [9]: succinate dehydrogenase complex iron sulfur subunit B (SDHB), SDHB (gene 6390)
Put plainly: LTEA_HepaRG_SDHB: Life Technologies and Expression Analysis (LTEA) Assay for succinate dehydrogenase complex iron sulfur subunit B (SDHB) using HepaRG (AID 2283528). Summed up:
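SDHB transcript level read by TaqMan qRT-PCR, housekeeping-normalised (ACTB, GAPDH, POLR2A), after 48 h chemical treatment of plated HepaRG cells; eight concentrations top 100 uM, half-log steps, 0.5% DMSO, duplicates; fitted both directions against DMSO.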

Read-out in test [10]: Signal transducer and activator of transcription 3 (Homo sapiens) (UniProt P40763)
Description: LTEA_HepaRG_STAT3: Life Technologies and Expression Analysis (LTEA) Assay for Signal transducer and activator of transcription (STAT3) using HepaRG (AID 2283529). The essentials: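 HepaRG, 48 h exposure, 8-pt half-log series (top 100 uM), 0.5% DMSO vehicle, duplicates. Readout: STAT3 transcript by Fluidigm qRT-PCR, housekeeping-normalized; bidirectional fit vs DMSO baseline.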

Read-out in test [11]: solute carrier (SLCO1B1), SLCO1B1 (gene 10599)
Description: LTEA_HepaRG_SLCO1B1: Life Technologies and Expression Analysis (LTEA) Assay for solute carrier (SLCO1B1) using HepaRG (AID 2283530). The essentials:
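SLCO1B1 transcript read by qRT-PCR (Fluidigm arrays), normalized to three housekeeping genes, after 48 h chemical exposure of HepaRG cells; bidirectional concentration-response fitting versus 0.5% DMSO baseline. Eight-point half-log series, maximum 100 uM.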

Read-out in test [12]: Transforming Growth Factor (TGFA), TGFA (gene 7039)
Description: LTEA_HepaRG_TGFA: Life Technologies and Expression Analysis (LTEA) Assay for Transforming Growth Factor (TGFA) using HepaRG (AID 2283532). Summed up: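 qRT-PCR read-out of TGFA transcript, normalized to three housekeeping genes, fitted bidirectionally against 0.5% DMSO baseline. Human HepaRG cultures received chemicals for 48 h at eight half-log concentrations, top 100 uM.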

Read-out in test [13]: Tumor necrosis factor receptor 1 (TNFRSF1A), TNFRSF1A (gene 7132)
Description: LTEA_HepaRG_TNFRSF1A: Life Technologies and Expression Analysis (LTEA) Assay for Tumor necrosis factor receptor 1 (TNFRSF1A) using HepaRG (AID 2283535). Summed up: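 HepaRG, 48 h plating then 48 h chemical exposure, serum-free induction media; 8-pt CRC from 100 uM, half-log, 0.5% DMSO vehicle, duplicates. Readout: TaqMan qRT-PCR (Fluidigm), housekeeping-gene normalized; bidirectional fit vs DMSO.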

Read-out in test [14]: Thyroid Hormone Responsive (THRSP), THRSP (gene 7069)
Description: LTEA_HepaRG_THRSP: Life Technologies and Expression Analysis (LTEA) Assay for Thyroid Hormone Responsive (THRSP) using HepaRG (AID 2283536). Summed up: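 qRT-PCR read-out (Fluidigm TaqMan), housekeeping-normalized (ACTB/GAPDH/POLR2A). HepaRG, 48 h chemical exposure, 8-pt half-log series from 100 uM in 0.5% DMSO, duplicates. Bidirectional curve fit vs 0.5% DMSO baseline.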

Read-out in test [15]: Cellular tumor antigen p53 (Homo sapiens) (UniProt P04637)
Put plainly: LTEA_HepaRG_TP53: Life Technologies and Expression Analysis (LTEA) Assay for Tumor Protein P53 (TP53) using HepaRG (AID 2283537). The essentials:
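TP53 transcript measured by qRT-PCR, normalized to three housekeeping genes, after 48 h treatment of human HepaRG cultures with chemicals from 100 uM downward in half-log steps (0.5% DMSO vehicle, serum-free induction medium). Up- or down-regulation fitted against DMSO.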

Read-out in test [16]: Transforming Growth Factor (TGFB1), TGFB1 (gene 7040)
Description: LTEA_HepaRG_TGFB1: Life Technologies and Expression Analysis (LTEA) Assay for Transforming Growth Factor (TGFB1) Transporter using HepaRG (AID 2283533). The essentials: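 qRT-PCR readout of TGFB1 transcript in HepaRG lysates, normalized to three housekeeping genes; gain or loss of signal fitted relative to 0.5% DMSO vehicle. Exposure: 48 h, 8-point curve from 100 uM, duplicate wells.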

Nuclear factor erythroid 2-related factor 2 (Homo sapiens), sequence (Q16236 whole entry, looked up): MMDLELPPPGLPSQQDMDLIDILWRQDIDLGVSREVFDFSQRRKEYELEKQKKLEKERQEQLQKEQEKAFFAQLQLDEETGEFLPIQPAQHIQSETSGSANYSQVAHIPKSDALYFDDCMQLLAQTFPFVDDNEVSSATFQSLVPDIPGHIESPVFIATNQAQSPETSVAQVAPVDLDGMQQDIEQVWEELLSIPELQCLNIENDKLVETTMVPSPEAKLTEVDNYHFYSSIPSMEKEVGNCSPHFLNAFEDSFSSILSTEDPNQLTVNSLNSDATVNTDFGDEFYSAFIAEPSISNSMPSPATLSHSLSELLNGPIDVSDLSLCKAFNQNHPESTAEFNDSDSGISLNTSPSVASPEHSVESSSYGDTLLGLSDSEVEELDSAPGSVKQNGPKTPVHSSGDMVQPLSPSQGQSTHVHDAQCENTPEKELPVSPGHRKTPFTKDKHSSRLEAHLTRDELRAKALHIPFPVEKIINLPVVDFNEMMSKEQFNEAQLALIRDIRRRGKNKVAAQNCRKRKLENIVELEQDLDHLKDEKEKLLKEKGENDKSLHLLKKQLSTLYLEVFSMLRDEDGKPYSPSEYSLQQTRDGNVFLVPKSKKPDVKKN
Nuclear factor NF-kappa-B p105 subunit (Homo sapiens), sequence (P19838 whole entry, looked up): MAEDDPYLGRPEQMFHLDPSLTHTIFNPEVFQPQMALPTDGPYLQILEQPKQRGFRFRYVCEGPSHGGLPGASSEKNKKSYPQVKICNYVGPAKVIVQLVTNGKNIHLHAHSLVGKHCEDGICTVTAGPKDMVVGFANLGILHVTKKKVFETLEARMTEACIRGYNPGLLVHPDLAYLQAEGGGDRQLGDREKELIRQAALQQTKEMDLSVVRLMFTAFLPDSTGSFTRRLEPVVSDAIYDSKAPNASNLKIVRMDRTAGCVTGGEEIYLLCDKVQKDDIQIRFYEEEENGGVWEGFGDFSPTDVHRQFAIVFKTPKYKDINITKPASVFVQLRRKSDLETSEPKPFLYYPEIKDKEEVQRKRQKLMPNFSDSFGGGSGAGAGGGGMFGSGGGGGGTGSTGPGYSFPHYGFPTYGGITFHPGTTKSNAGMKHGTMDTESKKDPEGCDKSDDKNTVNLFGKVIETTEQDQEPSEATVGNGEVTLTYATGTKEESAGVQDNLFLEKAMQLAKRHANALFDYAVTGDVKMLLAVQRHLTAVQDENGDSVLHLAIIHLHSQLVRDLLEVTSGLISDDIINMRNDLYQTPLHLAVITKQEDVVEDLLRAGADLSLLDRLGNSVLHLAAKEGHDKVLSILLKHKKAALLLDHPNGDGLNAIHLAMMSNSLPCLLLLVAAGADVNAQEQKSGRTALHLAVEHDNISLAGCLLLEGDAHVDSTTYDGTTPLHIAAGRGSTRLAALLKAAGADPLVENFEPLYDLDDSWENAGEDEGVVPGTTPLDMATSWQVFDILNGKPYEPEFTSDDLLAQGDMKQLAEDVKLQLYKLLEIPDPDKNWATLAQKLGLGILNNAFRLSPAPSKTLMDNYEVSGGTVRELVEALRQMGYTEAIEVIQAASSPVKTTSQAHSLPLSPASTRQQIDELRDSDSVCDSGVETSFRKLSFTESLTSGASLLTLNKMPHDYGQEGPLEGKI
Cellular tumor antigen p53 (Homo sapiens), sequence (P04637 whole entry, looked up): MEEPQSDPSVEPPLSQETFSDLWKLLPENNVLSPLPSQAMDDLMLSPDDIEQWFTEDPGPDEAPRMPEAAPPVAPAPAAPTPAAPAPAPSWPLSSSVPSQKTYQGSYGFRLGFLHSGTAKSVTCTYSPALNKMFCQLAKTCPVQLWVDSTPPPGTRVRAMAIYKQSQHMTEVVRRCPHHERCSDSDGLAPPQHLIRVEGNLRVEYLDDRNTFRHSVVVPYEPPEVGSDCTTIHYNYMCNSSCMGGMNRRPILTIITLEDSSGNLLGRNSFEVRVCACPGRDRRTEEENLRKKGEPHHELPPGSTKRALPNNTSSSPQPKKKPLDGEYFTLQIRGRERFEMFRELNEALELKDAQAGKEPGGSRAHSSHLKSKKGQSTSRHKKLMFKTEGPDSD
Signal transducer and activator of transcription 3 (Homo sapiens), sequence (P40763 whole entry, looked up): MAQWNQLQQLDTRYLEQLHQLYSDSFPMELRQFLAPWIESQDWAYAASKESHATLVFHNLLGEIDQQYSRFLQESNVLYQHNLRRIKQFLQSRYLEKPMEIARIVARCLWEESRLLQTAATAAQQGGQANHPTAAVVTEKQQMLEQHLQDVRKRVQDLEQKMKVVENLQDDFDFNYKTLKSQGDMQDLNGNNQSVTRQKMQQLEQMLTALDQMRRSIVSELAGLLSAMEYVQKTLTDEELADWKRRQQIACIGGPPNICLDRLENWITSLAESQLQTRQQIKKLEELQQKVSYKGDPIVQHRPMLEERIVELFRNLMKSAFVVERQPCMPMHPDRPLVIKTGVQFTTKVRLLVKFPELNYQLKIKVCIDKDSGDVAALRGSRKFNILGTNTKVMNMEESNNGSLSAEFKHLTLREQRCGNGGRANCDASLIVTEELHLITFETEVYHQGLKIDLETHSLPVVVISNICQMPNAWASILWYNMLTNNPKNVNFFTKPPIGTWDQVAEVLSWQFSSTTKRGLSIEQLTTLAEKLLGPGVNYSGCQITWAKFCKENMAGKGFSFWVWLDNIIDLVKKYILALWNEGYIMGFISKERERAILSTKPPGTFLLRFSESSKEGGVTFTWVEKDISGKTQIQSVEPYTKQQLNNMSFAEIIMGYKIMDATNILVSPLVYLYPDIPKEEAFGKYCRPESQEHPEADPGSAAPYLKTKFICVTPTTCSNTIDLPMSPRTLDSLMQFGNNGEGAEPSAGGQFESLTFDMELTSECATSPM

As a reminder, the AC50 is the concentration giving half of the maximal activity seen. With `CCCN(CCC)c1c([N+](=O)[O-])cc(S(N)(=O)=O)cc1[N+](=O)[O-]`, the AC50 is 86.2 µM (active) with MYC, MYC (gene 4609); 96.3 µM (active) and 41 µM (active) and 7.55 µM (active) in test [1]; 72 µM (active) in test [3]; 93.1 µM (active) and 75.5 µM (active) and 76.5 µM (active) in test [4]; 57 µM (active) in [5]; 92.7 µM (active) and 50 µM (active) and 83.9 µM (active) in test [6]. The concentration at half-maximal activity (AC50) in test [8] is 79.3 µM (active) and 79.5 µM (active); in test [9] it was 96.3 µM (active) and 50 µM (active) and 84.4 µM (active); in [10], 94 µM (active) and 50 µM (active) and 77 µM (active); in test [13], 82.1 µM (active). For the same molecule, the outcome with MYC, MYC (gene 4609) was “inactive”; in test [2], “inactive”; in [3] it was “inactive”; in [5] it was “inactive”; in test [7], “inactive”; in test [8], “inactive”. Further, the outcome in test [11], in [12], in test [13] and in test [14] was inactive.

Regarding `Cc1ccc(-c2c(Cl)nc(C#N)n2S(=O)(=O)N(C)C)cc1`, the AC50 in the test with MYC, MYC (gene 4609) is 13.1 µM (active); in [1] it was 7.7 µM (active); in test [2], 50 µM (active); in test [3], 32.2 µM (active); in [4] it was 16.8 µM (active); in [5] it was 50 µM (active). In addition, the AC50 in test [6] was 50 µM (active); in [9] it was 2.73 µM (active); in test [10], 18.4 µM (active); in test [11] it was 31.1 µM (active); in test [13], 34.9 µM (active); in test [14] it was 6.18 µM (active). In addition, the molecule was classed as inactive in test [7], in test [8], in [12] and in test [15].

Consider `CCON=C(CC)C1=C(O)CC(c2c(C)cc(C)cc2C)CC1=O` (stereo not drawn), for which the outcome is “inactive” with MYC, MYC (gene 4609); “inactive” in test [1]; “inactive” in [2]; “inactive” in [3]; “inactive” in [4]; “inactive” in test [5]. Also, the result in test [6], in test [7], in test [8], in test [9], in test [10] and in [11] was inactive. Further, the molecule was classed as inactive in test [12], in test [13] and in test [15]. In addition, the concentration at half-maximal activity (AC50) in [14] is 50 µM (active).

For the molecule `COc1cnc(OC)n2nc(NS(=O)(=O)c3c(OCC(F)F)cccc3C(F)(F)F)nc12`, the outcome in the test with MYC, MYC (gene 4609) was “inactive”; in [1], “inactive”; in test [3], “inactive”; in test [4] it was “inactive”; in [5], “inactive”; in test [6], “inactive”. For the same molecule, the outcome in test [7], in [8], in test [9], in test [10], in test [11] and in test [12] was inactive. The result in test [16], in test [13] and in test [15] was inactive. Also, the half-maximal activity concentration (AC50) in test [14] was 50 µM (active).
